# In PubChem BioAssay AID1159580 (chemical genetic matrix, 2015):
# Where “and” joins values, the source holds several entries; their conditions need not be identical. Identical values can stand only once. Out of some 5,500 compounds screened, about 2,000 (36%) were called active. Not shown: some 18% with an inconclusive outcome. This is one part of the list. Values without a mark were called inactive. Cut-off read from the data, not from the text of the source: active = normalized growth mostly below about 0.91 (no sharp cut-off); inconclusive = no clear call, values can overlap the other calls; inactive = mostly above about 0.92.
# Test: chemical genetic growth profiling, strain panel (AID 1159580);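 note: tested at 20 µM; growth read once vehicle control cultures reached saturation at 30 °C; 1 = growth at the plate median or of vehicle wells; lower values mean less growth of the strain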
# Conditions: S. cerevisiae deletion strains, growth OD
smiles,measurement,setting,value
O=C(O)CCCCC1CCSS1 (configuration not stated),normalized growth,"locus YAL013W, strain DEP1, stronger effect = lower value",0.97
same,normalized growth,"locus YAL021C, strain ccr4, stronger effect = lower value",1
same,normalized growth,"locus YAL026C, strain drs2, stronger effect = lower value",0.94
same,normalized growth,"locus YAL030W, strain snc1, stronger effect = lower value",0.974
same,normalized growth,"locus YBL061C, strain skt5, stronger effect = lower value",0.979
same,normalized growth,"locus YBR009C, strain hhf1, stronger effect = lower value",0.933
same,normalized growth,"locus YBR021W, strain FUR4, stronger effect = lower value",0.987
same,normalized growth,"locus YBR023C, strain chs3, stronger effect = lower value",0.977
same,normalized growth,"locus YBR171W, strain sec66, stronger effect = lower value",0.934
same,normalized growth,"locus YBR229C, strain ROT2, stronger effect = lower value",0.953
same,normalized growth,"locus YBR231C, strain swc5, stronger effect = lower value",0.979
same,normalized growth,"locus YBR279W, strain paf1, stronger effect = lower value",0.978
same,normalized growth,"locus YCL011C, strain gbp2, stronger effect = lower value",0.959
same,normalized growth,"locus YCL016C, strain dcc1, stronger effect = lower value",0.983
same,normalized growth,"locus YCL029C, strain bik1, stronger effect = lower value",0.993
same,normalized growth,"locus YCL061C, strain MRC1, stronger effect = lower value",0.956
same,normalized growth,"locus YCL069W, strain vba3, stronger effect = lower value",0.973
same,normalized growth,"locus YCR088W, strain abp1, stronger effect = lower value",0.978
same,normalized growth,"locus YDL005C, strain med2, stronger effect = lower value",1.02
same,normalized growth,"locus YDL035C, strain GPR1, stronger effect = lower value",0.98
same,normalized growth,"locus YDL040C, strain nat1, stronger effect = lower value",0.976
same,normalized growth,"locus YDL074C, strain BRE1, stronger effect = lower value",0.99
same,normalized growth,"locus YDL101C, strain DUN1, stronger effect = lower value",0.978
same,normalized growth,"locus YDL134C, strain PPH21, stronger effect = lower value",0.974
same,normalized growth,"locus YDL185W, strain tfp1, stronger effect = lower value",0.942
same,normalized growth,"locus YDL192W, strain arf1, stronger effect = lower value",0.979
same,normalized growth,"locus YDR001C, strain nth1, stronger effect = lower value",0.971
same,normalized growth,"locus YDR069C, strain doa4, stronger effect = lower value",0.982
same,normalized growth,"locus YDR101C, strain arx1, stronger effect = lower value",0.996
same,normalized growth,"locus YDR137W, strain rgp1, stronger effect = lower value",0.883
same,normalized growth,"locus YDR150W, strain NUM1, stronger effect = lower value",0.958
same,normalized growth,"locus YDR159W, strain sac3, stronger effect = lower value",0.984
same,normalized growth,"locus YDR162C, strain NBP2, stronger effect = lower value",0.938
same,normalized growth,"locus YDR195W, strain ref2",0.994
same,normalized growth,"locus YDR297W, strain sur2, stronger effect = lower value",0.975
same,normalized growth,"locus YDR318W, strain mcm21, stronger effect = lower value",0.992
same,normalized growth,"locus YDR334W, strain swr1, stronger effect = lower value",0.978
same,normalized growth,"locus YDR335W, strain msn5, stronger effect = lower value",0.97
same,normalized growth,"locus YDR388W, stronger effect = lower value",0.985
same,normalized growth,"locus YDR392W, strain spt3, stronger effect = lower value",0.888
same,normalized growth,"locus YDR502C, strain sam2, stronger effect = lower value",0.975
same,normalized growth,"locus YEL003W, strain gim4, stronger effect = lower value",0.961
same,normalized growth,"locus YEL037C, strain rad23, stronger effect = lower value",0.976
same,normalized growth,"locus YEL061C, strain CIN8 (second series), stronger effect = lower value",0.968
same,normalized growth,"locus YEL061C, strain CIN8, stronger effect = lower value",0.975
same,normalized growth,"locus YER015W, strain faa2, stronger effect = lower value",0.985
same,normalized growth,"locus YER016W, strain bim1, stronger effect = lower value",0.983
same,normalized growth,"locus YER110C, stronger effect = lower value",0.961
same,normalized growth,"locus YER111C, strain swi4, stronger effect = lower value",0.963
same,normalized growth,"locus YER155C, strain BEM2 (second series), stronger effect = lower value",0.922
same,normalized growth,"locus YER155C, strain BEM2, stronger effect = lower value",0.989
same,normalized growth,"locus YER167W, strain BCK2, stronger effect = lower value",0.981
same,normalized growth,"locus YFR010W, strain ubp6, stronger effect = lower value",0.962
same,normalized growth,"locus YGL078C, strain dbp3, stronger effect = lower value",0.981
same,normalized growth,"locus YGL086W, strain mad1, stronger effect = lower value",0.97
same,normalized growth,"locus YGL167C, strain pmr1, stronger effect = lower value",0.95
same,normalized growth,"locus YGL173C, strain kem1, stronger effect = lower value",0.973
same,normalized growth,"locus YGL227W, strain vid30, stronger effect = lower value",0.965
same,normalized growth,"locus YGL240W, strain doc1, stronger effect = lower value",0.956
same,normalized growth,"locus YGL248W, strain PDE1, stronger effect = lower value",0.981
same,normalized growth,"locus YGL253W, strain hxk2, stronger effect = lower value",0.992
same,normalized growth,"locus YGR078C, strain PAC10, stronger effect = lower value",0.999
same,normalized growth,"locus YGR135W, strain pre9, stronger effect = lower value",0.982
same,normalized growth,"locus YGR229C, strain SMI1, stronger effect = lower value",1.01
same,normalized growth,"locus YGR252W, strain gcn5, stronger effect = lower value",0.873
same,normalized growth,"locus YHR013C, strain ard1, stronger effect = lower value",0.935
same,normalized growth,"locus YHR027C, strain rpn1, stronger effect = lower value",0.987
same,normalized growth,"locus YHR030C, strain SLT2, stronger effect = lower value",0.98 and 0.943
same,normalized growth,"locus YHR079C, strain IRE1 (second series), stronger effect = lower value",0.984
same,normalized growth,"locus YHR079C, strain IRE1, stronger effect = lower value",0.383 (active)
same,normalized growth,"locus YHR094C, strain hxt1, stronger effect = lower value",0.981
same,normalized growth,"locus YHR129C, strain ARP1, stronger effect = lower value",0.997
same,normalized growth,"locus YHR142W, strain chs7, stronger effect = lower value",1.02
same,normalized growth,"locus YHR200W, strain rpn10, stronger effect = lower value",0.991
same,normalized growth,"locus YIL066C, strain RNR3, stronger effect = lower value",0.985
same,normalized growth,"locus YIL073C, strain SPO22, stronger effect = lower value",0.978
same,normalized growth,"locus YIL125W, strain kgd1, stronger effect = lower value",0.99
same,normalized growth,"locus YIR030C, strain dcg1, stronger effect = lower value",0.978
same,normalized growth,"locus YJL092W, strain hpr5, stronger effect = lower value",0.972
same,normalized growth,"locus YJL095W, strain BCK1 (second series), stronger effect = lower value",0.975
same,normalized growth,"locus YJL095W, strain BCK1, stronger effect = lower value",1.03 and 0.902
same,normalized growth,"locus YJL115W, strain asf1, stronger effect = lower value",0.978
same,normalized growth,"locus YJL129C, strain trk1, stronger effect = lower value",0.91
same,normalized growth,"locus YJL134W, strain LCB3, stronger effect = lower value",0.977
same,normalized growth,"locus YJL154C, strain vps35, stronger effect = lower value",0.975
same,normalized growth,"locus YJL164C, strain tpk1, stronger effect = lower value",0.967
same,normalized growth,"locus YJL166W, strain qcr8, stronger effect = lower value",0.976
same,normalized growth,"locus YJL168C, strain set2, stronger effect = lower value",0.992
same,normalized growth,"locus YJL187C, strain SWE1 (second series), stronger effect = lower value",0.992
same,normalized growth,"locus YJL187C, strain SWE1, stronger effect = lower value",0.973
same,normalized growth,"locus YJR043C, strain POL32, stronger effect = lower value",1.01
same,normalized growth,"locus YJR066W, strain TOR1, stronger effect = lower value",0.812 (active)
